This passage reports composite z-score and composite Z-score results from PubChem BioAssay.

The source made the active and inactive calls.

In one assay the target is Albumin (Bos taurus) (UniProt P02769). Briefly: compounds binding labelled BSA control protein – biochemical, small-molecule microarray, Alexa647 label, 635/667 nm fluorescence, artefact control for SMM control protein annotation, profiling panel (AID 1118).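 Note: score merges 667 nm emission intensity and signal-to-noise per printed compound spot.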 The conditions noted are these: BSA-A647 binding, fluorescence 635 nm, higher = more signal.
The nature of assay [1]: probe aXIP binding to arrayed compounds – biochemical, NeuroSMM set, 635/667 nm fluorescence, primary screen (AID 1119).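 Note: probe is the protein aXip251-270 applied at 1 µg/mL to compound-printed slides; binding of probe to printed compounds measured as 667 nm fluorescence plus signal to noise.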 The conditions noted are these: small-molecule microarray, higher = more signal, called active from +8 up or from −8 down.
The nature of assay [2]: probe aNOTCH3 binding on compound microarray – biochemical, small-molecule microarray, 635/667 nm fluorescence, primary screen (AID 1120).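 Note: probe is a biotin-tagged antibody raised against NOTCH3 rather than NOTCH3 protein; score merges spot fluorescence near 667 nm with spot signal to noise.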 The conditions noted are these: higher = more signal.
The nature of assay [3]: probe aNOTCH2 binding on compound microarray – biochemical, small-molecule microarray, 635/667 nm fluorescence, primary screen (AID 1121).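 Note: score merges feature fluorescence read at 667 nm with its signal to noise.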 The conditions noted are these: higher = more signal.
The target of assay [4] is Carbonic anhydrase 2 (Homo sapiens) (UniProt P00918). In words: compounds binding carbonic anhydrase 2 – biochemical, small-molecule microarray, Alexa647-labelled CAII, profiling panel (AID 1122). The conditions noted are these: CAII-A647 binding fluorescence, higher = more signal.
Assay [5] can be described thus: COS7 lysate on small-molecule microarray, probe aHis, 635 nm (AID 1123).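 Note: z-score combines 667nm fluorescence intensity with signal-to-noise per printed compound spot.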 The conditions noted are these: COS7 cell lysate, fluorescence, higher = more signal.
A short description of assay [6]: probe aLAP1 signal on lysate-treated microarray – cell lysate, small-molecule microarray, COS7 lysate, primary screen (AID 1124).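 Note: lysate comes from COS7 cells expressing LAP1 and is applied at 0.3 µg/mL; score merges spot fluorescence near 667 nm with signal-to-noise over triplicate slides.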 The conditions noted are these: probe aLAP1, fluorescence, higher = more signal.
The test system of another assay is Sam68 (KHDRBS1). Briefly: compounds binding KHDRBS1 protein – biochemical, small-molecule microarray, 635 nm fluorescence, primary screen (AID 1125).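 Note: score merges 667 nm channel intensity with signal to noise over triplicate slides.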 The conditions noted are these: higher = more signal.
The test system of assay [7] is Chordin-like protein 2 (CHRDL2). Briefly: compounds binding chordin-like 2 – biochemical, small-molecule microarray, 635 nm fluorescence, primary screen (AID 1126).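 Note: printed compound slides probed with Chrdl2 protein at 4 µg/mL for 1 h at 4 C; score merges 667 nm emission intensity with signal to noise over three replicate slides.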 The conditions noted are these: fluorescence 635 nm, higher = more signal.
Assay [8] deals with Concanavalin-A (Canavalia ensiformis) (UniProt P02866). In words: compounds binding concanavalin A lectin – biochemical, small-molecule microarray, Alexa647 label, 635 nm, artefact control for SMM control protein annotation, primary screen (AID 1127).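 Note: z combines 667 nm emission intensity with signal-to-noise across three replicate slides.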 The conditions noted are these: ConA-A647 binding fluorescence, higher = more signal.
Concanavalin-A (Canavalia ensiformis), sequence (P02866 whole entry, looked up): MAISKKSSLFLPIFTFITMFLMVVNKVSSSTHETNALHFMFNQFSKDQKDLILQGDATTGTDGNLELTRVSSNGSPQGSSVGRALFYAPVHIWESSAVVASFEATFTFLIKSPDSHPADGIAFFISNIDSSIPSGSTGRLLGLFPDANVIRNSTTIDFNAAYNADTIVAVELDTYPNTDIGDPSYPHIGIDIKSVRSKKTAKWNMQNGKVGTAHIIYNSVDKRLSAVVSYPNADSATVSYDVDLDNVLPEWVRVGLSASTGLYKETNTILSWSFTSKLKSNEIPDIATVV

Albumin (Bos taurus), sequence (P02769 whole entry, looked up): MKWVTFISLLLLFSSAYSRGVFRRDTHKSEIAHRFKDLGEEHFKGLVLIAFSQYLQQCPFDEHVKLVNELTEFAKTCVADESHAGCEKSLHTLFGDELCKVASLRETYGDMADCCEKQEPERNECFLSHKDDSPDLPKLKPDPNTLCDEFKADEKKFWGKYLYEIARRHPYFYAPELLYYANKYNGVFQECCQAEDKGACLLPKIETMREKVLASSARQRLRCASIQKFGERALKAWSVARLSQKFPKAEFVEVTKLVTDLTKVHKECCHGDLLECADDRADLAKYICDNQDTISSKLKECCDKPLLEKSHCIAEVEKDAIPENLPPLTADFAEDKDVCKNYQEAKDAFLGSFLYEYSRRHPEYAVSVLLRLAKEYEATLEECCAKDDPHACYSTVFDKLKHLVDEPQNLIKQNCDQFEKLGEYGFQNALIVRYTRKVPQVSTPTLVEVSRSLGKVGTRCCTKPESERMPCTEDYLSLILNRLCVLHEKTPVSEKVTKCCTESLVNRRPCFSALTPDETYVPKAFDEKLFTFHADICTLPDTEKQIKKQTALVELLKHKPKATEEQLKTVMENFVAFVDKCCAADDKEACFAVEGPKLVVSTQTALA

With `O=C1OCCC=C[C@H]2OC34C=CCN(c5ccc6ccccc6c5)C(=O)[C@H]3N(CCCO)C(=O)[C@@H]4C12` (stereo not given in full), the composite z-score in the assay with Albumin (Bos taurus) is -1.39; in assay [2], -0.278; in [3], -0.205; in assay [4], -0.303; in [5] it was -0.626; in [6] it was -0.678. Besides, the composite z-score in the assay on Sam68 (KHDRBS1) is -1.82; in assay [7], -2.29; in assay [8], -0.533. Moreover, the composite Z-score in assay [1] is 0.168 (inactive).
For `O[C@@H](Cc1ccccc1)[C@@H](/C=C/C1CC1)N(CC#Cc1ccccc1)Cc1ccccc1Br`, the composite z-score with Albumin (Bos taurus) was -0.144; in assay [2] it was -0.218; in assay [3], -0.171; in assay [4], -0.0441; in assay [5], 0.41; in assay [6], 0.146. Further, the composite z-score was -1.33 with Sam68 (KHDRBS1), -1.36 in assay [7] and -0.564 in [8]. In assay [1], the composite Z-score was 0.586 (inactive).
Take `NCCCCCNC(=O)[C@H]1C[C@H]2C(=O)N3CCC[C@H]3C(=O)N2[C@H]1c1cccc(OCCO)c1`: the composite z-score came out at 0.729 with Albumin (Bos taurus); 0.185 in assay [2]; 0.0305 in [3]; 0.705 in [4]; 1.59 in assay [5]; 0.466 in assay [6]. Further, the composite z-score with Sam68 (KHDRBS1) was 0.967; in [7], 0.18; in assay [8], 0.894. Besides, the composite Z-score in [1] is 0.325 (inactive).
With `C[N+](C)(C)CCCC[C@@H]1NC(=O)[C@@H]2C[C@H](C(=O)NCCCCCCN)[C@H](c3cccc(OCCO)c3)N2C1=O`, the composite z-score stood at 0.919 in the assay with Albumin (Bos taurus); 0.39 in assay [2]; 0.409 in assay [3]; 0.608 in assay [4]; 1.54 in assay [5]; 0.731 in [6]. Further, the composite z-score came to 1.31 in the assay on Sam68 (KHDRBS1), 0.518 in assay [7] and 1.12 in assay [8]. Moreover, the composite Z-score in assay [1] was 1.24 (inactive).
`Cc1cc(C)c(C(O)C2C=CC3C(=O)N(c4ccccc4)C(=O)C3N2Nc2ccccc2F)c(C)c1` (stereo not given): the composite z-score in the assay with Albumin (Bos taurus) came to 0.553; in assay [2], 0.0602; in assay [3] it was 0.0278; in [4], 0.365; in assay [5], 1.08; in assay [6] it was 0.725. For the same molecule, the composite z-score in the assay on Sam68 (KHDRBS1) is -0.186; in assay [7], 0.0036; in assay [8] it was 0.511. The composite Z-score in assay [1] is 0.224 (inactive).
Turning to `CC1=C2[C@@H](CCc3ccccc3)OB(O)C[C@@H]2[C@@H]2C(=O)N(C)C(=O)[C@@H]2C1`, the composite z-score with Albumin (Bos taurus) is 0.541; in assay [2], 0.248; in assay [3], -0.138; in assay [4], 0.422; in assay [5] it was 0.0513; in assay [6], 0.76. Also, the composite z-score with Sam68 (KHDRBS1) came out at 0.453; in assay [7], 0.723; in [8] it was 0.245. For the same molecule, the composite Z-score in [1] is 0.706 (inactive).
With `O=C1C2C=CC(C(O)c3ccco3)N(Nc3ccccc3F)C2C(=O)N1c1ccccc1` (stereo not given), the composite z-score was 0.963 with Albumin (Bos taurus); 0.101 in [2]; -0.104 in assay [3]; -0.0101 in [4]; 1.85 in assay [5]; 0.433 in [6]. Further, the composite z-score is 0.309 in the assay on Sam68 (KHDRBS1), -0.238 in assay [7] and 0.403 in assay [8]. Also, the composite Z-score in assay [1] was 1.49 (inactive).
Turning to `[N-]=[N+]=NCc1ccccc1C[C@@]1(C(N)=O)N=C(c2ccc(OCCCO)cc2)O[C@@H]1c1ccccc1`, the composite z-score with Albumin (Bos taurus) was 1.09; in assay [2], 0.0762; in assay [3], 0.0341; in assay [4] it was 0.693; in assay [5], 2.83; in assay [6] it was 0.368. For the same molecule, the composite z-score is 1.3 with Sam68 (KHDRBS1), -1.38 in assay [7] and 0.341 in assay [8]. Moreover, in assay [1], the composite Z-score was 0.294 (inactive).
With `COC(=O)[C@]1(CCS(=O)(=O)c2ccccc2)N=C(c2ccc(OCCCO)cc2)O[C@@H]1c1ccccc1N=[N+]=[N-]`, the composite z-score in the assay with Albumin (Bos taurus) is -0.325; in assay [2], 0.359; in assay [3], 0.142; in assay [4], 0.78; in assay [5], 2.93; in assay [6] it was 0.612. The composite z-score amounted to 1.29 with Sam68 (KHDRBS1), 0.412 in [7] and 1.19 in assay [8]. Also, the composite Z-score in [1] was 0.0652 (inactive).
Take `COC(=O)C1=CC(CCCO)=CC(c2cccs2)N(C)C=C1C(=O)OC` (stereo not given): the composite z-score with Albumin (Bos taurus) is 0.445; in [2] it was -0.0879; in [3] it was -0.115; in assay [4] it was 0.869; in assay [5], 1.17; in assay [6], -0.371. In addition, the composite z-score in the assay on Sam68 (KHDRBS1) is -0.213; in assay [7] it was -0.44; in assay [8] it was 0.34. Also, the composite Z-score in assay [1] was 0.156 (inactive).
For `CCOC(=O)C[C@H]1[C@H](OC(=O)c2ccccc2-c2ccccc2)[C@@H](NC(=O)c2ccc3ccccc3c2)c2cc(OCCCO)ccc2N1C(=O)c1ccccc1`, the composite z-score with Albumin (Bos taurus) is 0.5; in assay [2] it was 0.138; in assay [3], -0.206; in assay [4], 0.355; in assay [5], 0.462; in assay [6], -0.0843. The composite z-score in the assay on Sam68 (KHDRBS1) amounted to 0.735; in [7] it was 0.578; in [8], 0.215. Also, the composite Z-score in assay [1] is -0.0287 (inactive).
In the case of `COc1cccc(C)c1NC(=O)O[C@H]1[C@H](OC(=O)Nc2ccccc2-c2ccccc2)[C@H](OC(=O)Nc2ccccc2-c2ccccc2)[C@@H](OC)O[C@@H]1CO`, the composite z-score with Albumin (Bos taurus) came to 0.816; in [2] it was 0.233; in assay [3], 0.0149; in [4], 0.434; in [5], 0.947; in [6], 0.429. Also, the composite z-score in the assay with Sam68 (KHDRBS1) came out at 1.29; in assay [7], 0.494; in [8] it was 1.15. Moreover, the composite Z-score in [1] is 0.497 (inactive).
With `C=CC[C@H](OC(=O)Nc1ccc(SC)cc1)c1ccc(O)c2ccccc12`, the composite z-score with Albumin (Bos taurus) is 0.923; in [2], 0.152; in assay [3] it was -0.107; in assay [4] it was 0.634; in [5], 1.72; in [6] it was 0.368. Also, the composite z-score in the assay on Sam68 (KHDRBS1) was 1.29; in assay [7], 0.975; in assay [8] it was 1.16. In [1], the composite Z-score is -0.285 (inactive).
As for `COC(=O)[C@@]1(Cc2ccc(F)cc2)[C@H]2c3cc(C(=O)N4CCCC4)n(CCc4c[nH]c5ccccc45)c3C[C@H]2CN1C(=O)c1ccccc1`, the composite z-score with Albumin (Bos taurus) is 1.11; in assay [2] it was 0.558; in [3], 0.184; in assay [4], 0.795; in [5], 3.17; in assay [6], 1.76. The composite z-score in the assay with Sam68 (KHDRBS1) was 1.3; in assay [7], 0.291; in [8], 0.984. The composite Z-score in [1] was -0.263 (inactive).
